# Inconclusive results are not listed. Unmarked numbers belong to inactive results. The source made the active and inactive calls. Calls follow the shape of the dose curve; as a rule, active = well fitted curve in the direction sought with a large enough effect; inconclusive = small, poorly fitted or top-dose-only effect, or another doubt; inactive = no such curve, though single readings can be large; an effect the other way counts as inactive or inconclusive. Where a SMILES comes first, the peptide text is derived from it. The star is where a group is joined. AMC = Cc1cc(=O)oc2cc(N*)ccc12; Cbz = O=C(OCc1ccccc1)*; Hexanoyl = CCCCCC(=O)*
# Experiments:
# [1] = tested on: Zika virus NS2B-NS3 protease (linked construct); assay: Confirmatory screen NINDS AMC qHTS for Zika virus inhibitors (AID 1347152); also: potency is read from the fitted curve at half-maximal effect; nearly all actives have a fitted effect of over 70% in size
# Outline: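 Linked NS2B-NS3 1 nM, Tris pH 8.0/0.01% Tween 20; cpd 15 min RT dark; + Nle-KRR-AMC 10 µM (Km 18.3 µM); read 0 and 15 min, 340/450 nm; %inh vs controls, 4-param Hill.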
# [2] = tested on: Zika virus NS2B-NS3 protease (unlinked complex); assay: Confirmatory screen GU AMC qHTS for Zika virus inhibitors (AID 1347153); also: potency is read from the fitted curve at half-maximal effect; nearly all actives have a fitted effect of over 70% in size
# Outline: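 Unlinked enzyme 25 nM, Tris pH 8.0/0.01% Tween 20; cpd 15 min RT, dark; + AMC substrate 10 µM (Km 18.3 µM); 340/450 nm read at t0 and 15 min; % inhibition → 4-param fit.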
# [3] = Confirmatory screen GU Rhodamine qHTS for Zika virus inhibitors qHTS (AID 1347157); also: nearly all actives have a fitted effect of over 70% in size; also: potency is read from the fitted curve at half-maximal effect
# Outline: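 In dose–response format, inhibition of unlinked protease (25 nM) was measured with 1.5 microM bis-peptide Rhodamine110 substrate. Aprotinin served as the intraplate control.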
# [4] = ZIKV-mCherry secondary qHTS for Zika virus inhibitors (AID 1347158); also: top concentration of the series differs between compounds
# Outline: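 Compounds were tested in Vero monkey kidney cells infected with recombinant mCherry-expressing Zika virus at MOI 1 for 48-72 h at 37 °C. Fixed cells were nuclear-stained and imaged, and infection rate was taken as the fraction of mCherry-positive cells.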
# [5] = tested on: Zika virus NS2B-NS3 protease (unlinked complex); assay: Primary screen GU Rhodamine qHTS for Zika virus inhibitors: Unlinked NS2B-NS3 protease assay (AID 1347159); also: nearly all actives have a fitted effect of over 60% in size; also: potency is read from the fitted curve at half-maximal effect
# Outline: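 Unlinked NS2B/NS3, 25 nM; Rhod110 peptide, 1.5 microM; compounds, up to 114 microM. Reaction run 15 min at RT in 10 mM Tris-HCl pH 8.0, 0.01% Tween 20; kinetic fluorescence change fitted with a 4-parameter Hill model.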
# [6] = tested on: Zika virus NS2B-NS3 protease (linked construct); assay: Primary screen NINDS Rhodamine qHTS for Zika virus inhibitors (AID 1347160); also: potency is read from the fitted curve at half-maximal effect; nearly all actives have a fitted effect of over 55% in size
# Outline: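 Single-chain NS2B-NS3 protease, 25 nM, pH 8.0; compounds preincubated 15 min. Activity: Rhodamine110 release from 1.5 microM substrate over 15 min, room temperature, data fitted to 4-parameter Hill.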
# [7] = Confirmatory screen NINDS Rhodamine qHTS for Zika virus inhibitors (AID 1347161); also: nearly all actives have a fitted effect of over 60% in size; also: potency is read from the fitted curve at half-maximal effect
# Outline: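 In 10 mM Tris-HCl pH 8.0 containing 0.01% Tween 20, linked NS2B-NS3 protease (25 nM final) is exposed to test compounds for 15 min. Cleavage of 1.5 microM Rhodamine110 substrate is tracked by fluorescence over 15 min.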
# [8] = tested on: Zika virus NS2B-NS3 protease (linked); assay: 384 well plate NINDS AMC confirmatory qHTS for Zika virus inhibitors (AID 1347163); also: potency is read from the fitted curve at half-maximal effect; nearly all actives have a fitted effect of over 50% in size
# Outline: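 Fluorescence at 355/460 nm was read after 25 minutes of cleavage of 30 microM Ac-VKTGKR-AMC at room temperature, in the dark. Before substrate addition, compounds (up to 1 mM final) sat ~15 minutes with 5, 30 or 60 nM linked protease. Signals were normalized to no-enzyme and no-inhibitor wells.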
# [9] = tested on: Zika virus NS2B-NS3 protease (linked construct); assay: 384 well plate NINDS Rhodamine confirmatory qHTS for Zika virus inhibitors (AID 1347164);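 also: fluorescence from protease cleavage of Ac-LKRR-rhodamine 110 substrate; potency is read from the fitted curve at half-maximal effect; nearly all actives have a fitted effect of over 65% in size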
# Outline: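 Fluorescence read at ex 485 nm/em 538 nm, 25 min after adding 10 microM Ac-LKRR-Rd substrate at room temperature in the dark; signal normalized to no-enzyme and no-inhibitor controls. Enzyme final 5, 30 or 60 nM; compounds, ~15 min preincubation.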
# [10] = Vero cells viability qHTS for Zika virus inhibitors (AID 1347167)
# Outline: (§1)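 Luminescent ATP readout (CellTiter Glo) after 30 min at 37 degrees C gives viability; cells in DMEM + 4% FBS were treated 24 to 48 hours with compound, following overnight attachment.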
# [11] = HepG2 cells viability qHTS for Zika virus inhibitors (AID 1347168)
# Outline: as §1
# [12] = Tertiary RLuc qRT-PCR qHTS assay for Zika virus inhibitors (AID 1347169); also: nearly all actives have a fitted effect of over 55% in size; also: potency is read from the fitted curve at half-maximal effect
# Outline: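 Luminescence read-out: live-cell Renilla luciferase substrate applied to infected Vero cells, signal measured after 1-1.5 hrs. Cells had received compound before ZIKV-RLuc (Cambodian strain, MOI 1-2) infection and were incubated 48-72 hrs at 37 degrees C.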
smiles,measurement,setting,value
C/C=C/C=C/C=C/C(=O)O[C@@H]1[C@@H](OC)C2=C(C(=O)N(C(CCC(=O)O)C(=O)O)C2)[C@@]2(C)CCCC(C)(C)[C@H]12 (stereo partly specified),Potency,[1],24.2 µM (active)
same,Potency,[2],9.61 µM (active)
same,Potency,[3],4.82 µM (active)
same,Potency,[4],inactive
same,Potency,[5],4.47 µM (active)
same,Potency,[6],7.08 µM (active)
same,Potency,[7],2.71 µM (active)
same,Potency,[8],2.24 µM (active)
same,Potency,[9],15.8 µM (active)
same,outcome,[10],inactive
same,outcome,[11],inactive
same,Potency,[12],inactive
Cc1ccc([C@@H]2CC=C(C(=O)O)[C@H](c3ccc(C(C)(C)C)cc3)N2S(=O)(=O)c2ccc(C)cc2)cc1,Potency,[1],15.6 µM (active)
same,Potency,[2],19.7 µM (active)
same,Potency,[3],3.12 µM (active)
same,Potency,[5],2.51 µM (active)
same,Potency,[6],2.24 µM (active)
same,Potency,[7],2.78 µM (active)
same,Potency,[8],3.55 µM (active)
same,Potency,[9],4.47 µM (active)
same,outcome,[10],inactive
same,outcome,[11],inactive
same,Potency,[12],18.6 µM (active)
C[C@@]1(O)[C@H](O)[C@@H](CO)O[C@H]1n1cnc2c(=O)[nH]c(N)nc21,Potency,[5],inactive
Fc1ccccc1-c1nc2ccn(Cc3ccc(-c4ccc(C(F)(F)F)cc4C(F)(F)F)nn3)cc-2n1,Potency,[5],inactive
O=C(O)CC/C=C\C[C@H]1CO[C@@H](c2ccccc2Cl)O[C@H]1c1ccccc1O,Potency,[3],31.2 µM (active)
same,Potency,[5],inactive
same,Potency,[7],44.1 µM (active)
same,Potency,[12],inactive
Cc1cc(-n2c(=O)[nH]c(=O)n(C)c2=O)ccc1Oc1ccc(SC(F)(F)F)cc1,Potency,[5],15.8 µM (active)
CC1(C(=O)O)CCCC2(C)C3CC4C5CC3(CCC12)CC45C (stereo unspecified),Potency,[5],10 µM (active)
Cc1oc(S(=O)(=O)N2CCCCC2)cc1NC(=O)Nc1ccccc1,Potency,[5],inactive
COc1cc(CO)cc(OC)c1O[C@@H]1O[C@H](CO)[C@@H](O)[C@H](O)[C@H]1O,Potency,[5],inactive
C[C@]12CCC[C@](C)(C(=O)O)C1[C@@H](O)[C@@H](O)C13CC(CCC12)C(CO)(O[C@@H]1O[C@H](CO)[C@@H](O)[C@H](O)[C@H]1O)C3 (stereo partly specified),Potency,[5],inactive
O=C(O)c1cccc(CN2C(=O)/C(=C(\c3ccccc3)c3ccc(Cl)cc3)c3ccccc32)c1,Potency,[5],1.41 µM (active)
CC(C)=C1CC2C(CCC2(C)O)C(C)(O)CC1=O (stereo unspecified),Potency,[5],inactive
Cc1cc(=O)oc2cc(NC(=O)[C@H](CCC(=O)O)NC(=O)[C@H](CC(C)C)NC(=O)[C@H](CC(C)C)NC(=O)OCc3ccccc3)ccc12 (Cbz-Leu-Leu-Glu-{AMC}),Potency,[5],inactive
CC1(C)CC[C@]2(C(=O)O)CC[C@]3(C)C(=CCC4[C@@]5(C)CC[C@H](O[C@@H]6O[C@H](C(=O)O)[C@@H](O)[C@H](O)[C@H]6O)C(C)(C)C5CC[C@]43C)C2C1 (stereo partly specified),Potency,[3],5.84 µM (active)
same,Potency,[7],6.55 µM (active)
same,Potency,[9],2.24 µM (active)
same,Potency,[12],9.79 µM (active)
O=C(C1OC1/C=C/c1ccc2c(c1)OCO2)N1CCCCC1 (stereo unspecified),Potency,[5],inactive
Cc1cn(-c2cc(NC(=O)c3ccc(C)c(Nc4nccc(-c5cnccn5)n4)c3)cc(C(F)(F)F)c2)cn1,Potency,[5],inactive
CC(C)CC(=O)NCCn1cc(C(=O)O)c(=O)cc1C(O)c1ccccc1 (stereo unspecified),Potency,[5],inactive
CCCCCC(=O)N1CCC[C@H]1C(=O)N[C@@H](Cc1ccc(O)cc1)C(=O)OC (Hexanoyl-Pro-Tyr-OMe),Potency,[3],inactive
same,Potency,[5],inactive
same,Potency,[7],inactive
same,Potency,[12],inactive
C=C1CCC2C(C)(C)CC(O)CC2(C)C1CCC(C)CC(=O)O (stereo unspecified),Potency,[5],11.2 µM (active)
COc1cccc(C)c1C(=O)O[C@@H]1C[C@H](O[C@H]2[C@H](O)C[C@H](O[C@@H]3CCC[C@H]4[C@H]3C=C[C@@H]3CCCC/C=C/[C@H]5C=C(C(=O)O)[C@@H](C)C[C@@]56OC(=O)C(=C6O)OC(=O)[C@@]34C)O[C@@H]2C)O[C@H](C)[C@H]1O,Potency,[5],inactive
C=CC(C)(O)CC/C=C(\C)COC1O[C@H](CO)[C@@H](O)[C@H](O)[C@H]1O (stereo partly specified),Potency,[5],12.6 µM (active)
